The supplement of paper PMC10849652
Of roughly 7,900 targets only a part is listed; those with a hit were picked by preference. About 0.6% of all pairs of compound and target were hits.

What was measured:
Test in all cases: log2 fold change, soluble protein after heating vs DMSO (PISA); higher = thermal stabilisation; K562 cells, 10 uM, 30 min; active = over 0.2 and 3.5 SD of the protein, either way, in both replicates (recomputed)
[1] = compound: CC1=C(C=C(C=C1)NC(=O)C2=CC(=CC=C2)C(C)(C)C#N)NC3=CC4=C(C=C3)N=CN(C4=O)C
Outline: (§1)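 K562 cells at 2×10^6 cells/mL were treated for 30 min with 10 μM compound, and aliquots were heated for 3 min over 48°C-58°C before pooling. Extraction used PBS with 0.5% NP-40 at 4°C, and soluble protein was the supernatant after 21,000xg for 90 min, measured by TMTpro 16plex LC-MS/MS with channel sums equalised. Thermal stability values, relative to control samples and from duplicates, are log2 fold changes.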

[2] = compound: CC1=C(C=C(C=C1)NC(=O)C2=CC(=CC=C2)N(C)C)NC(=O)C3=CC=C(C=C3)O
Outline: as §1

[3] = compound: CC1=CC=C(C=C1)SC2=C3C=C(SC3=CN=C2)C(=O)N
Outline: as §1

[4] = compound: CC1=NC(=CC=C1)C2=C(N=C(N2)C(C)(C)C)C3=CC4=NC=CN=C4C=C3
Outline: as §1

Nexturastat A = compound: CCCCN(Cc1ccc(C(=O)NO)cc1)C(=O)Nc1ccccc1 [Nexturastat A]
Outline: as §1

vemurafenib = compound: CCCS(=O)(=O)Nc1ccc(F)c(C(=O)c2c[nH]c3ncc(-c4ccc(Cl)cc4)cc23)c1F [vemurafenib]
Outline: as §1

[5] = compound: CCCS(=O)(=O)Nc1ccc(F)c(C(=O)c2c[nH]c3ncc(Cl)cc23)c1F
Outline: as §1

[6] = compound: CCCc1cc(C)[nH]c(=O)c1CNC(=O)c1cc(-c2ccnc(N3CCN(C)CC3)c2)cc2c1cnn2C(C)C
Outline: as §1

givinostat = compound: CCN(CC)Cc1ccc2cc(COC(=O)Nc3ccc(C(=O)NO)cc3)ccc2c1 [givinostat]
Outline: as §1

barasertib = compound: CCN(CCCOc1ccc2c(Nc3cc(CC(=O)Nc4cccc(F)c4)[nH]n3)ncnc2c1)CCOP(=O)(O)O [barasertib]
Outline: as §1

Measured: log2 fold change

GIGYF2 (UniProt Q6Y7W6)
inactive: [1] -0.075 | [2] 0.058 | [3] 0.01 | [4] 0.044 | Nexturastat A 0.05 | vemurafenib 0.043 | [5] 0.048 | [6] 0.049 | givinostat 0.092 | barasertib 0.093

HK2 (UniProt P52789)
Chain of UniProt P52789 (P52789 whole entry, looked up): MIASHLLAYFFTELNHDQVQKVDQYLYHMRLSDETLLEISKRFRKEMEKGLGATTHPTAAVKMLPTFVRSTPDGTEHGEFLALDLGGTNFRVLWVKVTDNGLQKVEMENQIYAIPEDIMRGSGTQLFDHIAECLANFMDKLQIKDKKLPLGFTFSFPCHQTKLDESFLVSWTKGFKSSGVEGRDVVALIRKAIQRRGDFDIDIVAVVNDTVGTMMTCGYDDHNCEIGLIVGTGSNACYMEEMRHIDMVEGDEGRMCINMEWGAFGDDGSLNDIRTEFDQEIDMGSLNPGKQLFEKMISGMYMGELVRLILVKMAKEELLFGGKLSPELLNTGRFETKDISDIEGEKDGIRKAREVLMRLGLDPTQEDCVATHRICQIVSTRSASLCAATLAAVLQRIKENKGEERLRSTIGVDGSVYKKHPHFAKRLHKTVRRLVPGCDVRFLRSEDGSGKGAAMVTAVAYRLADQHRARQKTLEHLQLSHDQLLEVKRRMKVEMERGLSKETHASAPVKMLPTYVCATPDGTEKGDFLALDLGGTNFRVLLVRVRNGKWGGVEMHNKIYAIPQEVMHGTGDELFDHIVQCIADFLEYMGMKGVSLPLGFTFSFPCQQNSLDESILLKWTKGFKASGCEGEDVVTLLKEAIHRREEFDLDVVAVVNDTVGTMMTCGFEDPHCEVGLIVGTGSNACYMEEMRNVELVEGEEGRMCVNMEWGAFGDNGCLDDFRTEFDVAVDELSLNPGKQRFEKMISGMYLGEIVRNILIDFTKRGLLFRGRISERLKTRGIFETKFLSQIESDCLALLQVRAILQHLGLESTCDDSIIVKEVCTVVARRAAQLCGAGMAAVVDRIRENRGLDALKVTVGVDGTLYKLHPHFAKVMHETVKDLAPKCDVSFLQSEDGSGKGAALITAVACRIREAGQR
active: [1] -0.257
inactive: [2] -0.028 | [3] 0 | [4] 0.019 | Nexturastat A 0.017 | vemurafenib 0.003 | [5] 0.027 | [6] -0.041 | givinostat -0.016 | barasertib 0.051

FBL (UniProt P22087)
inactive: [1] -0.039 | [2] 0.062 | [3] -0.146 | [4] -0.077 | Nexturastat A 0.243 | vemurafenib -0.11 | [5] -0.058 | [6] 0.165 | givinostat 0.138 | barasertib -0.106

GLS isoform 3 (UniProt O94925)
Chain of UniProt O94925 (O94925 whole entry, looked up): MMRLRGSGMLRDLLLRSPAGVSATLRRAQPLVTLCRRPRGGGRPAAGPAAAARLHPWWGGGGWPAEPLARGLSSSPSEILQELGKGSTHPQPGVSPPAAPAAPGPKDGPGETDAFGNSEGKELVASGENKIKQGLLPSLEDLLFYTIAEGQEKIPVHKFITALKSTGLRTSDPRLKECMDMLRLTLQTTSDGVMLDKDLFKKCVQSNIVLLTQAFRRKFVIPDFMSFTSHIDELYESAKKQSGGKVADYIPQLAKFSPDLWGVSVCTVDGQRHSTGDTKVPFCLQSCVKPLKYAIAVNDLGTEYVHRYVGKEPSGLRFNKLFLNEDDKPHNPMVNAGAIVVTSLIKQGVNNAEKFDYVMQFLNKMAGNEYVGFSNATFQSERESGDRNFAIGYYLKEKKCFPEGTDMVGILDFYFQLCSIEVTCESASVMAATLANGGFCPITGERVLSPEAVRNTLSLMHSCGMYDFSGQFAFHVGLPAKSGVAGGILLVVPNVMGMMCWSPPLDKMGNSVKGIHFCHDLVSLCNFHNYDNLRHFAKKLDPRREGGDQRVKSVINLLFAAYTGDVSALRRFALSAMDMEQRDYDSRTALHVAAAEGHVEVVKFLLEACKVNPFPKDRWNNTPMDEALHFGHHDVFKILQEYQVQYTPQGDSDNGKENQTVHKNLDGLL
inactive: [1] 0.004 | [2] -0.119 | [3] -0.01 | [4] 0.167 | Nexturastat A 0.087 | vemurafenib 0.155 | [5] 0.236 | [6] 0.061 | givinostat 0.031 | barasertib 0.061

GUSB (UniProt P08236)
Chain of UniProt P08236 (P08236 whole entry, looked up): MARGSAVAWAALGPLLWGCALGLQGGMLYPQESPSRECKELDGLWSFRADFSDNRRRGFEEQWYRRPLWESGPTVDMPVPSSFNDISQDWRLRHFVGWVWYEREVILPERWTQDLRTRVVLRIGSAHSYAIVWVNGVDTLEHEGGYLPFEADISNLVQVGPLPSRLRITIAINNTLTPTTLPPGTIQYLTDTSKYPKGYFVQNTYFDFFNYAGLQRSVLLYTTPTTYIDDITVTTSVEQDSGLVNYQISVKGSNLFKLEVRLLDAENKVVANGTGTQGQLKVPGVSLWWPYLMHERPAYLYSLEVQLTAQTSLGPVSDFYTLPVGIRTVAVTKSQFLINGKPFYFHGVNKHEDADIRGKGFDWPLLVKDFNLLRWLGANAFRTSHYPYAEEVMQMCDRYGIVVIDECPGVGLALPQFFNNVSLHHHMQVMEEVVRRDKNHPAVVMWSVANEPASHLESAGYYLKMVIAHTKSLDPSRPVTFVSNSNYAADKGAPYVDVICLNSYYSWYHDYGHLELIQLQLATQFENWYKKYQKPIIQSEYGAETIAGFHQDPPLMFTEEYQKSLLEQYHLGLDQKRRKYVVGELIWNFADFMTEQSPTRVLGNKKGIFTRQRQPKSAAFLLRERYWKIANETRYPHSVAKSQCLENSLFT
inactive: [1] -0.013 | [2] -0.014 | [3] -0.027 | [4] -0.073 | Nexturastat A 0.277 | vemurafenib 0.06 | [5] 0.03 | [6] -0.038 | barasertib -0.048
active: givinostat -0.501

GNPAT (UniProt O15228)
inactive: [1] -0.03 | [2] -0.046 | [3] 0.007 | [4] 0 | Nexturastat A -0.039 | vemurafenib 0.023 | [5] 0.045 | [6] 0.03 | givinostat 0.022 | barasertib 0.044

GLIPR2 (UniProt Q9H4G4)
inactive: [1] 0.156 | [2] -0.152 | [3] -0.054 | [4] -0.032 | Nexturastat A 0.062 | vemurafenib 0.092 | [5] -0.014 | [6] 0.028 | givinostat 0.009 | barasertib 0

HDGFL2 (UniProt Q7Z4V5)
inactive: [2] 0 | [3] -0.006 | [4] 0.049 | Nexturastat A 0.063 | vemurafenib -0.022 | [5] 0.007 | [6] -0.078 | givinostat 0.049 | barasertib 0.037
active: [1] -0.281

GLUL (UniProt P15104)
Chain of UniProt P15104 (P15104 whole entry, looked up): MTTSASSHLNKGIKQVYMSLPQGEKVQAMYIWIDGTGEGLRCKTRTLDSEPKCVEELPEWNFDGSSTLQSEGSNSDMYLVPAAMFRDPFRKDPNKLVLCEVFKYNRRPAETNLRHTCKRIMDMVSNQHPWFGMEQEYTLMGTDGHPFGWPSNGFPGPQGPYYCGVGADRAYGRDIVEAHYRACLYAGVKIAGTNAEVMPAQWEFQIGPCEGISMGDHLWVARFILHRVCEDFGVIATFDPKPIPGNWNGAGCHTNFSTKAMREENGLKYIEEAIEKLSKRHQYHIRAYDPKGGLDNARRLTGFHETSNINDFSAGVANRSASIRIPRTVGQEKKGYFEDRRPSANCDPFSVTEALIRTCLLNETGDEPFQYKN
inactive: [1] -0.008 | [2] -0.003 | [3] 0.055 | [4] -0.013 | Nexturastat A -0.02 | vemurafenib -0.04 | [5] -0.084 | [6] -0.016 | givinostat -0.082 | barasertib 0.004

FANCI (UniProt Q9NVI1)
inactive: [1] 0.012 | [2] 0.018 | [3] 0.01 | [4] 0.046 | Nexturastat A -0.054 | vemurafenib 0.016 | [5] 0.087 | [6] 0.009 | givinostat 0.043 | barasertib 0.029

GAPVD1 isoform 6 (UniProt Q14C86)
inactive: [1] 0.004 | [2] -0.041 | [3] 0.046 | [4] 0.019 | Nexturastat A 0.025 | vemurafenib 0.007 | [5] 0.13 | [6] 0.047 | givinostat 0.047 | barasertib 0.034

HDHD2 (UniProt Q9H0R4)
inactive: [1] 0.059 | [2] 0.028 | [3] 0.023 | [4] 0.014 | vemurafenib 0.02 | [5] 0.007 | [6] -0.028 | givinostat 0.007 | barasertib 0.011
active: Nexturastat A -0.316

FUBP3 (UniProt Q96I24)
inactive: [1] 0.021 | [2] -0.018 | [3] 0.01 | [4] 0.122 | Nexturastat A -0.114 | vemurafenib 0.035 | [5] 0.018 | [6] -0.059 | givinostat -0.023 | barasertib -0.012

HECTD1 (UniProt Q9ULT8)
active: Nexturastat A 0.273
inactive: [1] 0.04 | [2] -0.068 | [3] 0.144 | [4] -0.023 | vemurafenib -0.04 | [5] 0.126 | [6] 0.054 | givinostat 0.038 | barasertib 0.048

FDFT1 (UniProt P37268)
inactive: [1] -0.008 | [2] 0.01 | [3] 0.063 | [4] -0.034 | Nexturastat A 0.01 | vemurafenib 0 | [5] 0.092 | [6] 0.1 | givinostat -0.018 | barasertib 0.009

GNB2 (UniProt P62879)
Chain of UniProt P62879 (P62879 whole entry, looked up): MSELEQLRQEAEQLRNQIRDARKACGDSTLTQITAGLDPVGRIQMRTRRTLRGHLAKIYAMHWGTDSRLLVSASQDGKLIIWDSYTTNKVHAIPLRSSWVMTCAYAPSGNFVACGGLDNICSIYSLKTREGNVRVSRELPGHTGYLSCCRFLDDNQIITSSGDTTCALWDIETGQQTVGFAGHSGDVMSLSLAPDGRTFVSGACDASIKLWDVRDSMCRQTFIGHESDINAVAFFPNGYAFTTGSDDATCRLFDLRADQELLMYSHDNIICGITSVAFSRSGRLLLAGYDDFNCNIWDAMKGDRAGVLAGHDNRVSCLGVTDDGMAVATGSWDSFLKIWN
inactive: [1] 0.11 | [2] 0.018 | [3] -0.053 | [4] -0.018 | Nexturastat A -0.023 | vemurafenib 0.044 | [5] 0.036 | [6] 0.012 | givinostat -0.019 | barasertib -0.042

GALNT2 (UniProt Q10471)
Chain of UniProt Q10471 (Q10471 whole entry, looked up): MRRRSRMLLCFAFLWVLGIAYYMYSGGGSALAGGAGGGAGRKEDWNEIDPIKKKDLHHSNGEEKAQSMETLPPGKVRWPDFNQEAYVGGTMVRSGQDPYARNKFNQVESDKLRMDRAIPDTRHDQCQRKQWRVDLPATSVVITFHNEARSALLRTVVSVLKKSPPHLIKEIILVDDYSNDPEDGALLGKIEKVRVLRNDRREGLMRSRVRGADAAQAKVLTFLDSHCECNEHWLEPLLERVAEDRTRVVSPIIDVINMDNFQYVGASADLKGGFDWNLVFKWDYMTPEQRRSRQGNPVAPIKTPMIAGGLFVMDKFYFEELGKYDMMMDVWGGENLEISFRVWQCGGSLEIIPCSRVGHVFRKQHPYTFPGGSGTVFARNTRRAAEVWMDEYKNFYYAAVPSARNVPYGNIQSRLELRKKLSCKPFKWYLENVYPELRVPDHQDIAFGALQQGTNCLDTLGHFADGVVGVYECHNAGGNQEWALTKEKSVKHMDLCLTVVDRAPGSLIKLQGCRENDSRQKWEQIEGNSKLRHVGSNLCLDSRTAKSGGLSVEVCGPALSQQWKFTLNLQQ
inactive: [1] -0.003 | [2] -0.035 | [3] 0.016 | [4] 0.038 | Nexturastat A -0.032 | vemurafenib 0 | [5] 0.04 | [6] 0.03 | givinostat -0.005 | barasertib 0.011

GGT7 (UniProt Q9UJ14)
Chain of UniProt Q9UJ14 (Q9UJ14 whole entry, looked up): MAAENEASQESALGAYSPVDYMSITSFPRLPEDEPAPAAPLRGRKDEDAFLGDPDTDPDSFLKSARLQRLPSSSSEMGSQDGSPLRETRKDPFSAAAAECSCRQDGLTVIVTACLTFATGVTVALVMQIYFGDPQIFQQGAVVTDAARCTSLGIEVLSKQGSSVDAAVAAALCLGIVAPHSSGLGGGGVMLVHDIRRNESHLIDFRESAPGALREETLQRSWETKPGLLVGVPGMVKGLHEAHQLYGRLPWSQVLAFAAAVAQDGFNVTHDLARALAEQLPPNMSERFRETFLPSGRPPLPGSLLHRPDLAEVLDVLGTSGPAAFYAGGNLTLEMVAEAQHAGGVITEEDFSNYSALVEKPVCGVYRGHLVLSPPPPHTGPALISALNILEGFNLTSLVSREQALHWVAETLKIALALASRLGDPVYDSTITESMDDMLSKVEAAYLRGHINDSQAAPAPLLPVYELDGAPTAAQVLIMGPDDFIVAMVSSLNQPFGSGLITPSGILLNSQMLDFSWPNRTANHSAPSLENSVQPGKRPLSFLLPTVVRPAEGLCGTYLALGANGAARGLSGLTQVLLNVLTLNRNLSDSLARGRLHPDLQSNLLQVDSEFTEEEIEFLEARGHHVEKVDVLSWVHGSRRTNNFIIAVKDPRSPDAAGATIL
inactive: [1] -0.125 | [2] 0 | [3] 0.07 | [4] -0.008 | Nexturastat A 0.032 | vemurafenib 0.112 | [5] -0.011 | [6] 0.033 | givinostat 0.019 | barasertib 0.061

GLB1 (UniProt P16278)
inactive: [1] -0.051 | [2] -0.026 | [3] -0.033 | [4] -0.038 | Nexturastat A 0.086 | vemurafenib -0.017 | [5] -0.007 | [6] 0.003 | givinostat 0.002 | barasertib -0.027

FDXR isoform 7 (UniProt P22570)
inactive: [1] -0.011 | [2] -0.078 | [3] -0.039 | [4] 0.072 | Nexturastat A -0.07 | vemurafenib 0.02 | [5] 0.024 | [6] 0.059 | givinostat -0.021 | barasertib 0.035

HEXA (UniProt P06865)
Chain of UniProt P06865 (P06865 whole entry, looked up): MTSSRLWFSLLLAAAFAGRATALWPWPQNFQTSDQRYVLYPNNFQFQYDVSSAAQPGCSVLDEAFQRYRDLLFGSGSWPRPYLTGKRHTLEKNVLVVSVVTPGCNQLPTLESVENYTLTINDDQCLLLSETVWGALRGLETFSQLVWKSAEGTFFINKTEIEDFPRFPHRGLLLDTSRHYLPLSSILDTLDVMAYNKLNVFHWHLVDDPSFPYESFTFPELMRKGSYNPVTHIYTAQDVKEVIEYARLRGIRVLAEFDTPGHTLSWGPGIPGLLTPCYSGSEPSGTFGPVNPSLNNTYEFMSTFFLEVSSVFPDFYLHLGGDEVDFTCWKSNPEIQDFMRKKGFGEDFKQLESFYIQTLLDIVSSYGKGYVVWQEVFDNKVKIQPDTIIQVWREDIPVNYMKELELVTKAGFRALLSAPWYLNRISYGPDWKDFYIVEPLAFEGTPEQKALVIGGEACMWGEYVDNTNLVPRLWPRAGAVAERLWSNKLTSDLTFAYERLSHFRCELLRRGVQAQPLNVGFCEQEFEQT
inactive: [1] -0.046 | [2] 0.022 | [3] -0.019 | [4] 0.004 | Nexturastat A -0.035 | vemurafenib -0.006 | [5] -0.023 | [6] -0.023 | givinostat -0.018 | barasertib -0.001

GTF2E1 (UniProt P29083)
inactive: [1] -0.005 | [2] -0.057 | [3] 0.011 | [4] 0.115 | Nexturastat A 0.024 | vemurafenib 0.05 | [5] 0.082 | [6] -0.006 | givinostat 0.091 | barasertib 0.166

HMOX2 (UniProt P30519)
inactive: [1] 0 | [2] -0.06 | [3] 0.036 | [4] -0.019 | Nexturastat A -0.023 | vemurafenib 0.034 | [5] 0.012 | [6] 0.097 | givinostat 0.015 | barasertib 0.042

HAX1 (UniProt O00165)
inactive: [1] -0.018 | [2] -0.101 | [3] 0.03 | [4] -0.058 | Nexturastat A 0.066 | vemurafenib -0.012 | [5] 0.082 | [6] 0.045 | givinostat 0.009 | barasertib 0.046

HSPA8 (UniProt E9PK54)
inactive: [1] 0.023 | [2] 0.034 | [3] -0.123 | [4] 0.006 | Nexturastat A 0.227 | vemurafenib -0.036 | [5] 0.026 | [6] -0.098 | givinostat 0.167 | barasertib -0.023

GSTM4 (UniProt Q03013)
Chain of UniProt Q03013 (Q03013 whole entry, looked up): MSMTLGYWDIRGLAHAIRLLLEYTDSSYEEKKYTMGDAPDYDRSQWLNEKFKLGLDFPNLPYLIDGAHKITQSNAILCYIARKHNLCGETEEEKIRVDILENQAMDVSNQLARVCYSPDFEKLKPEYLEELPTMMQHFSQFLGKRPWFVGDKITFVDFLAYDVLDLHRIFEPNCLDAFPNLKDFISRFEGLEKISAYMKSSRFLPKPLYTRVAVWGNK
inactive: [1] 0.106 | [2] 0.128 | [3] -0.041 | [4] 0.015 | Nexturastat A -0.117 | vemurafenib 0.126 | [5] -0.058 | [6] -0.105 | givinostat 0.001 | barasertib -0.164

GDPD1 (UniProt Q8N9F7)
inactive: [1] 0.003 | [2] -0.135 | [3] 0.022 | [4] -0.07 | Nexturastat A -0.026 | vemurafenib 0.022 | [5] -0.081 | [6] 0.099 | givinostat -0.046 | barasertib 0.001

GATA1 (UniProt P15976)
inactive: [1] -0.05 | [2] 0.02 | [3] -0.085 | [4] -0.029 | Nexturastat A -0.104 | vemurafenib -0.06 | [5] -0.035 | [6] -0.003 | givinostat -0.047 | barasertib -0.034

FECH isoform 2 (UniProt P22830)
inactive: [1] 0.45 | [2] 0.162 | [3] -0.16 | [4] -0.006 | Nexturastat A -0.123 | vemurafenib 0.022 | [5] -0.167 | [6] 0.367 | givinostat -0.238 | barasertib -0.049

HSD17B12 (UniProt Q53GQ0)
inactive: [1] 0.094 | [2] 0.032 | [3] 0 | [4] 0.022 | Nexturastat A -0.111 | vemurafenib -0.006 | [5] -0.01 | [6] -0.141 | givinostat -0.018 | barasertib -0.04
